Hits are enriched below; roughly 3% of the tested compounds scored in any of these assays.
PLK1 PBD inh: qHTS for Inhibitors of PLK1-PDB (polo-like kinase 1 - polo-box domain): Primary Screen; Serine/threonine-protein kinase PLK1 (Homo sapiens), P53350; Plk1 PBD binding of FITC phosphopeptide, fluorescence polarization; 360,000 compounds, 2.8% hits; Potency, µM, inactives show max response, negative = inhibition, usual class: inhibitors; further: series mostly up to about 57 µM; nearly all actives have a fitted effect of over 65% in size
KAT2A inh: qHTS Assay for Inhibitors of GCN5L2. AID 504327, 2011. 390,000 compounds, 0.21% hits. Potency, µM (doses to about 58.9 µM), for the others: at the highest dose activity change, negative = inhibition, actives largely listed as inhibitors. Histone acetyltransferase KAT2A (Homo sapiens), Q92830. GCN5L2 HAT assay, ThioGlo1 CoA-SH fluorescence
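Compounds, pin-transferred from DMSO stocks, meet 20nM GCN5L2 for 15 min before the reaction begins with H3(1-25) peptide (75uM) and acetyl-CoA (70uM). Thiol-reactive ThioGlo1 reports CoA release over 20 min at room temperature.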
VDR inhibitor: Inhibitors of the vitamin D receptor (VDR): qHTS | VDR-SRC2-3 peptide fluorescence polarization, 2 h | 400,000 compounds, 0.93% hits | Potency, µM, without a hit: max response, negative = inhibition, actives largely listed as inhibitors | Vitamin D3 receptor (Homo sapiens), P11473
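Fluorescence polarization assay measuring small-molecule disruption of VDR binding to the coregulator peptide SRC2-3. Compounds were pin-transferred (23 nl) into the reagent mix and incubated 2 h at room temperature before reading.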
12-LOX inh: Primary qHTS assay for inhibitors of human arachidonate 12S-lipoxygenase (ALOX12): Round 2; purified 12hLO, xylenol orange hydroperoxide absorbance; Potency, µM (titrated, usually from 108 µM), for inactives: at the top dose activity change, negative = inhibition, most hits filed as inhibitors; 580,000 compounds, 1.1% hits; AID 1671190, 2021
Target sequence (P18054 whole entry, looked up): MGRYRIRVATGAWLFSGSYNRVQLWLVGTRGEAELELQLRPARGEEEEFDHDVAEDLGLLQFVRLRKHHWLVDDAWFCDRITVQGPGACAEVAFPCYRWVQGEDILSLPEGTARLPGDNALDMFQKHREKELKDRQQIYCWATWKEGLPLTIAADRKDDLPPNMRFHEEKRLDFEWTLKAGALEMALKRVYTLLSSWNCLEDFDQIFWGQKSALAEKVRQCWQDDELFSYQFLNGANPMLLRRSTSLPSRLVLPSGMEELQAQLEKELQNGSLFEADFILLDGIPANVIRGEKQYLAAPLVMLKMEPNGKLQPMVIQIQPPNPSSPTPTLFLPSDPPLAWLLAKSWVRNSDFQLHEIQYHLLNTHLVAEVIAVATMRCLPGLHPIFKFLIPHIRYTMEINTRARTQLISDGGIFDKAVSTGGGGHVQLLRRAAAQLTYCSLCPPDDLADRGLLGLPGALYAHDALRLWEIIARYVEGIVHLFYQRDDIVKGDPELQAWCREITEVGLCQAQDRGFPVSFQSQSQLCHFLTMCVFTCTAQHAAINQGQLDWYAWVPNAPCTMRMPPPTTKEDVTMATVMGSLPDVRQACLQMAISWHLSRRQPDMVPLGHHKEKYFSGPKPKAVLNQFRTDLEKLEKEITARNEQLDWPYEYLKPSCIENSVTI
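Purified human 12hLO (150 nM final) in 25 mM Hepes, 0.01% Triton X-100, pH 7.0 was preincubated 15 min at room temperature with compound. Then 40 uM arachidonic acid was added, 30 min. Hydroperoxide was read by Fe-XO absorbance ratio 573/405 nm.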
The depositor's hits bear a star; ? = inconclusive; . = no result given; ! = not confirmed by another sample; [ ] = remark or other dose. The call rests on the fitted dose curve; in most records, active means well fitted curve in the direction sought with a large enough effect; inconclusive means small, poorly fitted or top-dose-only effect, or another doubt; inactive means no such curve, though single readings can be large; an effect the other way counts as inactive or inconclusive. On the % scale 0 is the no-effect control and ±100 the full control effect; potency means the concentration at half of the fitted maximal effect.

SMILES	PLK1 PBD inh	KAT2A inh	VDR inhibitor	12-LOX inh
CCOC(=O)c1sc2nccc(N(C)C)c2c1N=CNOC	15µM*	-4%[0.501 µM]	?	82%
Cc1ccc(C(=O)/C=C\N(C)C)cc1	.	.	.	56µM*
O=C1/C(=C/c2ccco2)CCC1C1CCCC1 (stereo not drawn)	-9%	-11%	-8%	-16%
Nc1cc(S(=O)(=O)Nc2ccccc2Cl)ccc1N1CCOCC1	1%	-6%	-20%	-1%
C#CCOc1c(Cl)cc(/C=C2/C(=O)ON=C2C)cc1OC	4.7µM*	0%	?	28µM*
CC(=O)Nc1ccc(S(=O)(=O)NNC(=O)c2ccc([N+](=O)[O-])cc2)cc1	-2%	-2%	3%	?
O=C1CCCC(O)=C1C(C#Cc1ccccc1)C1=C(O)CCCC1=O	2.4µM*	-3%	?	.
O=C(CC1CCCCC1)NCCOc1ccccc1	27µM*	0%	?	8%
Cc1ccc(C(=O)N2CCN(c3ccc(NC(=S)NC(=O)c4cccs4)cc3)CC2)cc1	-20%	-6%	18%	11µM*
COC(=O)c1ccccc1NC(=S)NC(NC(=O)c1ccco1)C(Cl)(Cl)Cl (stereo not drawn)	-26%	0%	-4%	?
Cc1ccccc1OCC(=O)OCC(=O)Nc1ncc(Cl)c(C)c1Cl	-26%	-28%	23%	8.9µM*
Cc1cccc(NC(=S)NC2CCCC2)c1C	-1%	-1%	-7%	?
COc1cc(NC(=O)c2cccs2)c(OC)cc1NC(=O)CCC(=O)Nc1cccc2ncccc12	2%	1%	?	-14%
COC(=O)COc1ccc2c(=O)c(Oc3ccc(C(=O)OC)cc3)c(C)oc2c1	.	.	.	-12%
CSCCC1NC(=O)N(CC(=O)Nc2c(Cl)cc(Cl)cc2Cl)C1=O (stereo not drawn)	8.4µM*	2%	-10%	?
CN1C[C@@H](N)C[C@H]1c1nc(-c2ccc3c(c2)OCO3)no1	.	.	.	53%[176 µM]
CC(c1nc2ccccc2[nH]1)n1c(=O)c(-c2ccco2)nc2ccccc21 (stereo not drawn)	-20%	.	.	13µM*
CC(C)CC1C(=O)N(Cc2cn(Cc3ccco3)nn2)CCS(=O)(=O)N1Cc1ccc(-c2ccc(Cl)cc2)cc1 (stereo not drawn)	-10%	.	.	?
CNc1nc(-c2cccc(NS(C)(=O)=O)c2)nc2ccccc12	.	?	45µM*	?
CCN1C(=O)c2cccc3c(N)ccc(c23)C1=O	3µM*	-4%	-11%	0%
CCN(CC)Cc1ccc2cc(COC(=O)Nc3ccc(C(=O)NO)cc3)ccc2c1	.	.	.	15µM*
CC(=O)N1CCN(C(=S)c2ccc(N(C)C)cc2)CC1	21µM*	-3%	-13%	?
Cc1c(Br)c([N+](=O)[O-])nn1CC(=O)Nc1sc2c(c1C(=O)OC(C)C)CCCC2	19µM*	1%	-20%	-19%
COc1ccc(C(=O)N2CCc3ccc(C(=O)NCc4ccc(C)o4)cc32)cc1	.	.	.	24%
NC(=O)C(Oc1ccccc1Cl)c1ccccc1 (stereo not drawn)	.	.	.	33%
SMILES	PLK1 PBD inh	KAT2A inh	VDR inhibitor	12-LOX inh
CC(=O)c1cccc(NC(=O)Cn2cnnc2C#N)c1	.	.	.	-8%
COC(=O)c1ccc(C2NC(=O)c3c(sc(C)c3C)N2)cc1 (stereo not drawn)	27µM*	?	-10%	?
O=C(c1ccc(F)cc1Cl)N1CCC2(CC1)NC(=O)N(Cc1ccccc1)C2=O	.	.	.	-16%
O=C(COC(=O)c1cc([N+](=O)[O-])ccc1Cl)NCCc1ccccc1	3%	-5%	2%	14%
CC(NC(=O)C12CC3CC(CC(C3)C1)C2)C(=O)NCCN(C)C (stereo not drawn)	30µM*	1%	1%	-11%
CC1CCCC(NC(=S)NC(=O)c2ccco2)C1C (stereo not drawn)	-2%	-9%	-18%	32µM*
Cn1c(=O)cc(NCc2ccccc2)[nH]c1=O	-13%	0%	-10%	-29%
c1cncc(-c2ccc3ncnc(NCCN4CCOCC4)c3c2)c1	.	-11%	6%	?
Cc1ccc2nc(/C(C#N)=C\c3ccc(N4CCOCC4)o3)[nH]c2c1	69%	-10%	-12%	?
CC(=O)NNC(=S)NC(=O)c1cccc([N+](=O)[O-])c1	24µM*	?	?	?
CN1CC(=O)N(C2CCNC2)Cc2c(NCc3ccccn3)ncnc21 (stereo not drawn)	.	.	.	43%
COc1cccc(-c2noc(CC3CCN(C(=O)c4cccc(F)c4)CC3)n2)c1	.	.	.	35%
Cc1cccc(C)c1Nc1nc(N)c(C(=O)c2c(C)[nH]c3ccccc23)s1	.	.	.	-25%
Cc1cc(C(=O)NCCCOC(C)C)c2c(C3CCCN3)noc2n1 (stereo not drawn)	.	.	.	14µM*
Cc1cccc(NC(=O)CSc2c3c(nc4ccccc24)CCC3)n1	-1%	-1%	-5%	1%
C/C(=N\NC(=O)c1ccc(C(C)(C)C)cc1)c1ccc(C)cc1C	.	.	.	55%
CN(C)c1ccc(C2CC(c3cccc(NS(C)(=O)=O)c3)=NN2C(=O)c2ccccc2)cc1 (stereo not drawn)	-24%	-7%	5%	28µM*
O=C(CCN1CCC(c2ccccc2)C1)c1ccc2c(c1)OCCO2 (stereo not drawn)	6µM*	-9%	14µM*	-18%
O=C(Cn1sc2ccccc2c1=O)Nc1ccc(Br)cc1	3µM*	.	.	?
O=C1c2ccccc2C(=O)N1Nc1ccccc1	-17%	-3%	-9%	0%
CSc1ccccc1C(=O)Nc1cc2c(cc1C(=O)O)OCCCO2	30µM*	0%	-18%	?
O=Cc1c[nH]c2cccc(Cl)c12	.	.	.	-13%
CCn1c(=S)[nH]c2c(=O)n(C)c(=O)n(C)c21	-16%	.	50µM*	-21%
COc1ccc(NC(=O)C2CN(S(=O)(=O)C3CC3)CC23CCCCC3)cc1 (stereo not drawn)	.	.	.	9%
Cc1ccc(C2CC(c3cccs3)=NN2C(=O)CCl)cc1 (stereo not drawn)	?	-21%	?	?
COc1ccc(OC)c(/C=C2\N=C(c3ccccc3)OC2=O)c1	12µM*	-19%	-1%	9%
CCC(C)NC(=O)C1COC2(CCN(C(=O)c3ccc(F)cc3F)CC2)N1C(=O)c1ccccc1 (stereo not drawn)	.	.	.	6%
O=[N+]([O-])c1ccc(Sc2ccccn2)nc1	-6%	-3%	4%	203%
O=C(NCc1ccc(Cl)cc1)NCC(F)(F)F	30µM*	2%	-8%	-17%
Cc1ccc(-c2csc3ncnc(Sc4nnc(C5CC5)o4)c23)cc1	.	.	.	43%

Screening data from PubChem BioAssay.
